These results are taken from PubChem BioAssay (NCATS).

Results filed as inconclusive are left out. Activity calls are given as the source filed them. Calls come from the whole dose curve; as a rule, active = well fitted inhibition curve with a large enough effect; inconclusive = small, poorly fitted or top-dose-only effect; inactive = flat fitted curve, though single readings scatter.

Common to all, as to experiment: qHTS profiling for inhibitors of Plasmodium falciparum proliferation (AID 504749); note: nearly all actives have a fitted effect of over 60% in size
What all share (settings): P. falciparum in erythrocytes, SYBR Green DNA, 72 h; series mostly up to 28.7 µM
(qHTS replaces the single test concentration by a dilution series.)

The test system of experiment [1] is ATS95. Summed up:
(§1)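 Three-day growth assay of blood-stage parasites in erythrocytes (0.3% parasitemia, 2.5% hematocrit) at 37 C, 5% CO2, quantified by SYBR Green DNA staining after overnight detergent lysis.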

Experiment [2] relates to CP194. The essentials:
as §1

Experiment [3] has as its system CP201. The essentials: as §1
Experiment [4] deals with CP215. Summed up: as §1
For experiment [5], the system named is CP262. Summed up:
as §1

For experiment [6], the system named is CP266. Summed up:
as §1

In experiment [7] the test system is CP268. The essentials: as §1
Experiment [8] deals with CP269. The essentials:
as §1

Experiment [9] has as its system CP291. The essentials:
as §1

Experiment [10] has as its system CP297. Summed up:
as §1

The subject of experiment [11] is CP305. Summed up: as §1
The test system of experiment [12] is CP325. The essentials:
as §1

Experiment [13] deals with CP335. The essentials:
as §1

In experiment [14] the test system is DIV17. The essentials: as §1
Experiment [15] has as its system FAB9. The essentials:
as §1

The subject of experiment [16] is GB4. Summed up: as §1
Experiment [17] concerns JCK. The essentials: as §1
In experiment [18] the test system is P94_40. Summed up: as §1
Experiment [19] concerns PAD. The essentials: as §1
The test system of experiment [20] is TAB109. The essentials:
as §1
Potency is the fitted concentration of half-maximal effect.

On to `O=C(O)[C@@H](O)[C@@H](O)[C@H](O)C(=O)CO`, for which the Potency result in experiment [1], in experiment [2], in [3], in [4], in experiment [5] and in [6] was “inactive” each time. Besides, the Potency result in experiment [7], in experiment [8], in [9], in [10], in [11] and in [12] was “inactive” throughout. Further, the Potency result in experiment [13], in [14], in [15], in experiment [16], in experiment [17] and in [18] was “inactive” in each case. The Potency result in experiment [19] and in [20] was “inactive” throughout.

As to `CC1(C)S[C@@H]2[C@H](NC(=O)Cc3ccccc3)C(=O)N2[C@@H]1C(=O)O`, the Potency result in experiment [1], in experiment [2], in experiment [3], in experiment [4], in experiment [5] and in experiment [6] was “inactive” in each case. The Potency result in experiment [7], in experiment [8], in [9], in [10], in [11] and in experiment [12] was “inactive” each time. Further, the Potency result in [13], in experiment [14], in [15], in experiment [16], in experiment [17] and in experiment [18] was “inactive” in each case. Also, the Potency result in experiment [19] and in [20] was “inactive” each time.

As to `CC(C)(C)c1ccc(CN2CCN([C@H](c3ccccc3)c3ccc(Cl)cc3)CC2)cc1`, the Potency in experiment [13] is 3.38 µM (active); in [16], 15.1 µM (active); in experiment [18], 7.94 µM (active).

In the case of `Cc1onc(-c2c(F)cccc2Cl)c1C(=O)N[C@@H]1C(=O)N2[C@H]1SC(C)(C)[C@H]2C(=O)O`, the Potency result in experiment [1], in experiment [2], in experiment [3], in [4], in experiment [6] and in experiment [7] was “inactive” throughout. The Potency entry in [8], in [9], in experiment [10], in [11], in [12] and in experiment [14] was “inactive” throughout. In addition, the Potency entry in [15], in experiment [16], in [17], in experiment [18], in experiment [19] and in [20] was “inactive” throughout.

Turning to `C[C@H](CCC(=O)O)[C@H]1CC[C@@H]2[C@H]3[C@@H](C[C@@H](O)[C@]21C)[C@]1(C)CC[C@H](O)C[C@@H]1C[C@@H]3O`, the Potency result in [2], in [3], in experiment [5], in experiment [6], in [7] and in experiment [8] was “inactive” each time. Also, the Potency result in experiment [9], in experiment [10], in experiment [11], in experiment [12], in [13] and in experiment [14] was “inactive” in each case. The Potency result in [15], in experiment [17], in experiment [19] and in experiment [20] was “inactive” in each case.
